Source: PubChem
CHT inh: inhibitors of human choline transporter CHT | High affinity choline transporter 1 (Homo sapiens), Q9GZV3 | CHT-expressing cells, membrane potential dye, choline response; active compounds read low | B-score at 10 µM | 310,000 compounds, 0.86% hits | AID 488975, 2010;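 active = B-score over 3 SD under the library average, and starting fluorescence ratio not unusually high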;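 note: choline stimulus applied at its EC90 after an EC20 pre-addition; B-score computed on integrated fluorescence ratio after choline addition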
CHT allo act: CHT positive allosteric modulators, primary screen, cell-based, membrane potential dye, choline EC20 | High affinity choline transporter 1 (Homo sapiens), Q9GZV3 | CHT-expressing cells; active compounds read high; LV-AA mutant CHT in HEK293 cells | B-score at 10 µM | 310,000 compounds, 0.49% hits | AID 488977, 2010;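 active = initial fluorescence not abnormally high and integrated response B-score, plate-corrected, over 3 SD above library mean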
TMEM16A inh: TMEM16A chloride channel inhibitors, primary screen, cell-based, HTS; Anoctamin-1 (Mus musculus), Q8BHY3; HEK293 TMEM16A/YFP iodide influx fluorescence, ionomycin; normalized B-score (activity score, 25-100; higher = stronger inhibition) at 10 µM; 310,000 compounds, 1.2% hits; AID 588511, 2011;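 active = ratio plate-corrected score three or more library SD toward inhibition, starting fluorescence score within five deviations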;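 note: score derived from kinetic fluorescence span divided by baseline fluorescence per well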
IDE cell activ: human IDE activators in live cells, primary screen, fluorescence polarization, HEK cells, FAbeta-B substrate. AID 493087, 2011. activation, % at 5.96 µM. FAbeta-B cleavage; 0% vehicle, 100% cell-free pure enzyme wells. Insulin-degrading enzyme (Homo sapiens), P14735. 340,000 compounds, 0.073% hits;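 active = activation above the mean of all tested compounds plus 3 SD, set per screening campaign, cut at about 17% in these data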
IDE inh: human IDE inhibitors in live cells, primary screen, fluorescence polarization, HEK cells, FAbetaB substrate | AID 434962, 2010 | inhibition, % at 5.59 µM | Insulin-degrading enzyme (Homo sapiens), P14735 | 320,000 compounds, 0.41% hits | FAbetaB cleavage;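 active = percent inhibition above the average of all tested compounds plus 3 SD, set per screening campaign, cut at about 16% in these data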;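 note: IDE supplied by intact live HEK cells; FP after avidin binding of uncleaved biotin substrate so inhibition keeps polarization high; 0% = DMSO wells and 100% = 60 µM reference IDE inhibitor Ii1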
ANO1 activ: TMEM16A chloride channel activators or potentiators, primary screen, cell-based, HTS; 340,000 compounds, 0.3% hits; HEK293 TMEM16A/YFP-H148Q/I152L, iodide quench fluorescence; active compounds read low; B-score at 10 µM; Anoctamin-1 (Mus musculus), Q8BHY3; AID 623877, 2012;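 active = fluorescence-ratio B-score plate-corrected deviation score at least 3 library SD below zero, with starting fluorescence score within 5 deviations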;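 note: channel opened by trigger with iodide after compound preincubation; score built on the fluorescence ratio of max minus min over baseline; more negative score means more quench and so TMEM16A activation or potentiation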
The depositor's hits bear a star; i = inactive; . = no result given. Only some compounds are listed: those with a hit (about 2.7% of all), similar ones and a draw of the others.

SMILES | CHT inh | CHT allo act | TMEM16A inh | IDE cell activ | IDE inh | ANO1 activ
Cc1ccc(NC(=O)c2ccc(OCC3CCCO3)cc2)cc1 (configuration not stated) | i | i | i | -5 | 8 | i
ClC(Cl)(Cl)c1nc2ccccc2n2nncc12 | i | i | i | 4 | 1 | i
CC1CCC(C(=O)c2c(O)c3ccccc3oc2=O)CC1 (configuration not stated) | -11* | i | i | 4 | -4 | i
COc1ccc(N/C=C(\C#N)S(=O)(=O)c2ccc(OC)cc2)cc1 | i | i | i | -3 | 3 | i
CC(C)(C)c1ccc(NC(=O)C2=CN3CCS(=O)(=O)N=C3C=C2)cc1 | . | . | . | 2 | 0 | i
Cc1ccc(C(=O)CSc2nnc3n2CCCCC3)s1 | . | . | . | -3 | -3 | i
CCN1CCN(S(=O)(=O)c2ccc(Cl)c(C(=O)N(C)CC(=O)Nc3c(C)cccc3C)c2)CC1 | . | . | . | -3 | . | i
O=C(Cc1cn2ccsc2n1)NCCc1ccc(F)cc1 | i | i | i | 2 | -3 | -49*
CCCSc1cc(N2CCCC2)nc(-c2ccccc2)n1 | i | i | i | 3 | 2 | -26*
CCCCCCCCCCCC(=O)NC1CCS(=O)(=O)C1 (configuration not stated) | i | i | i | 4 | 4 | i
COC(=O)C1CCN(CC(=O)Nc2cc(Cl)ccc2OC)CC1 | -9.7* | i | i | . | -6 | .
Cc1cc(C)c(S(=O)(=O)NCCc2ccncc2)c(C)c1 | i | i | i | -5 | 4 | i
C/C(=N\NS(=O)(=O)c1ccccc1)c1cc(Cl)cc(Cl)c1O | i | i | 100* | 8 | -3 | i
CC(C)c1cc(-c2cc(C(=O)Nc3ccccc3)on2)nc(NCC2CC2)n1 | i | i | i | . | -1 | .
CC(OC(=O)CNC(=O)c1ccc(F)cc1)C(=O)Nc1ccc(S(=O)(=O)N2CCOCC2)cc1 (configuration not stated) | . | . | . | 5 | 0 | i
CC(C)Oc1ccc(Cn2c(=O)sc3ccccc32)cc1 | i | i | 25* | 0 | 2 | i
CC(C)Cn1c(SC(C)C(=O)NCC2CCCO2)nc2ccc(Cl)cc2c1=O (configuration not stated) | . | . | . | 2 | -6 | -25*
C/C(Cl)=C\Cn1c(NCCc2ccccc2)nc2c1c(=O)n(C)c(=O)n2C | i | i | i | -2 | 6 | i
O=C(CSc1nnc(-c2cccnc2)n1Cc1ccco1)c1ccc2ccccc2c1 | i | i | i | -4 | 10 | i
C=CCN(C(=O)C1=NN(C2CCS(=O)(=O)C2)C(=O)CC1)c1nc(-c2ccc([N+](=O)[O-])cc2)cs1 (configuration not stated) | i | i | i | 4 | -7 | -4.7*
O=C(N/N=C/c1cccc([N+](=O)[O-])c1)c1cccc(Br)c1 | i | i | i | 2 | -2 | i
CC(=O)c1ccc(N2CCN(C(=O)c3cc4c(s3)CCCC4)CC2)cc1 | i | i | i | -1 | 7 | -37*
O=C(O)CCc1c(C(=O)O)[nH]c2ccccc12 | i | i | i | -5 | 8 | -16*
O=C(CSc1nnnn1C1CC2CCC1C2)Nc1ccnc2ccccc12 (configuration not stated) | i | i | 100* | -5 | 8 | i
COc1ccc(-c2csc(N(CCCN(C)C)C(=O)c3ccccc3Cl)n2)cc1 | -8.8* | i | i | 0 | 5 | i
CCCCN(C)C1=CC2=CC(=C(C#N)C#N)CCC2CC1 (configuration not stated) | i | i | i | 46* | -13 | i
